In PubChem BioAssay AID588518 (NMMLSC, 2011):
Out of some 1,700 compounds screened, about 20 (1%) were called active. The sample as a whole holds a higher share of actives than the screen did. A number with no mark means an inactive call. No stated cut-off is given here; in the data, active means inhibition above about 26%; inactive means the rest.

These molecules were tested on Candida albicans multidrug efflux pump MDR1 (expressed in S. cerevisiae AD1-8u) (assay: CaMdr1 pump blockers in yeast – flow cytometry, singleplex, Cherry Pick1 set, confirmation (AID 588518;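 further: 0% = DMSO vehicle and 100% = reference inhibitor; higher means more Nile Red retained so more efflux inhibition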)). Conditions: S. cerevisiae AD/CaMDR1, Nile Red efflux, at 10 µM, hits give high values.
In the case of `O=C(CN1C(=O)C2C3CCC(C3)C2C1=O)Oc1ccc2ccccc2c1` (stereo unspecified), the inhibition is reported as 0.12%. In the case of `COc1ccc(-c2sc3ccccc3c2-c2ccc(OCCN3CCOCC3)cc2)cc1`, the inhibition is reported as 0.1%. `CCCc1nnc(SCC(=O)Nc2ccc(C(=O)OCC)cc2)o1` gave an inhibition of 0.19%. With `COc1ccc2sc(-c3ccccc3OC)c(-c3ccc(OCCN4CCCC4)cc3)c2c1` the inhibition was 5.13%. Work on `COc1cccc(NC(=O)CN(C)C(=O)/C=C/c2cc(OC)ccc2OC)c1` yielded an inhibition of -0.16%. With `COc1ccc2[nH]c3c(C)c4cc[n+](C)cc4c(C)c3c2c1` the inhibition was 0.07%. `CSCCC(NC(=O)COc1ccccc1)C(=O)OCCOc1ccc(Br)cc1` (stereo unspecified) showed an inhibition of -0.39%. `O=C(Cc1ccccc1)NCC1OCCc2ccccc21` (stereo unspecified) showed an inhibition of -0.13%. Work on `Cc1ccc(OCc2cc(C(=O)N(C)CCc3ccccc3)no2)cc1C` yielded an inhibition of -0.03%. In the case of `Cc1ccc2[nH]c3c(=O)n(CC(=O)NCCc4ccc(Cl)cc4)ncc3c2c1`, the inhibition is reported as -0.13%. `Cc1nn(C)cc1C(=O)Nc1ccccc1Br` was tested, and the inhibition was -0.15%. Work on `COc1ccc(C(=O)NC(=S)Nc2ccc(N3CCCC3)cc2)cc1OC` yielded an inhibition of -0.18%. `CCNc1c(NS(=O)(=O)c2ccc(C3CCCCC3)cc2)c(=O)oc2ccccc12` showed an inhibition of -0.16%. Work on `COc1ccc(NC(=S)N2CCc3cc(OC)c(OC)cc3C2)cc1` yielded an inhibition of -0.21%. `CCCCOc1ccc(C(=O)NCC(=O)OCC(=O)c2c(N)n(C)c(=O)n(C)c2=O)cc1` gave an inhibition of -0.28%. `O=C(CSc1nnc(-c2cccnc2)n1Cc1ccco1)c1ccc(Cl)c(Cl)c1` showed an inhibition of 0.13%. `CC(/C=C/c1ccccc1)=N\NC(=O)C1CC1(C)c1ccccc1` (stereo unspecified) showed an inhibition of -0.16%. For `COc1ccc(S(=O)(=O)N2CCOC2CNC(=O)C(=O)NCc2ccc(F)cc2)cc1` (stereo unspecified), the inhibition was 0.32%. Molecule `CCc1ccc(NC(=O)Cn2ncn3c(cc4ccccc43)c2=O)cc1` has an inhibition of -0.1%. `Cc1cccc(NC(=O)COc2ccccc2C)n1` showed an inhibition of -0.06%. In the case of `O=C(CNC(=O)c1ccc(-c2ccccc2)cc1)OCc1ccc(Cl)cc1`, the inhibition is reported as 0.01%. With `O=C(Nc1ccc(NC(=O)c2cccs2)cc1)c1ccc2ccccc2c1` the inhibition was 0.05%. `COc1ccc(C(=O)NC2CC(C)(C)Cc3c2cnn3-c2ccccc2)c(OC)c1` (stereo unspecified) gave an inhibition of -0.03%. Molecule `Cc1nn(C)cc1N1C(=O)c2cccc3c(N)ccc(c23)C1=O` has an inhibition of 0.11%. For `CCn1c(/C=C/c2ccc([N+](=O)[O-])o2)nc2ccccc2c1=O`, the inhibition was 1.88%. Work on `CCOC(=O)CNC(=O)CSc1nnnn1-c1cc(C)ccc1C` yielded an inhibition of -0.31%. Molecule `COc1ccccc1/C=C/C=N/n1c(-c2ccc(Cl)cc2Cl)n[nH]c1=S` has an inhibition of 0.32%. In the case of `CCOc1ccc2nc(Cl)c(C3CC(c4ccccc4)=NN3C(=O)c3cccs3)cc2c1` (stereo unspecified), the inhibition is reported as 0%. With `CCNC(=O)c1c(O)c2cccc3c2n(c1=O)CC3` the inhibition was -0.2%. Work on `CCOc1ccccc1/C=c1\sc2nc(-c3ccco3)nn2c1=O` yielded an inhibition of 0.22%. `CCCCN1C(=O)/C(=C/C=C2/C=Cc3ccccc3N2CC)SC1=S` showed an inhibition of -0.28%. In the case of `O=C(/C=C/c1c(Cl)cccc1Cl)NCc1ccccc1`, the inhibition is reported as 0.02%. Molecule `Cc1nc2c(C(=O)NCc3ccc4c(c3)OCO4)c[nH]n2c(=O)c1Cc1ccccc1F` has an inhibition of -0.28%. `Cc1c(CCOC(=O)CC23CC4CC(CC(C)(C4)C2)C3)sc[n+]1Cc1ccc([N+](=O)[O-])cc1` was tested, and the inhibition was -0.01%. `O=C(OCc1ccc(-c2ccccc2)cc1)c1cccc(O)c1` gave an inhibition of -0.19%. In the case of `NNC(=O)COc1ccc(C2SCCS2)cc1`, the inhibition is reported as -0.31%. `CC(/C=N/NC(=O)c1cc(-c2ccc3ccccc3c2)n[nH]1)=C\c1ccco1` showed an inhibition of -0.25%. For `CCOC(=O)c1c(NC(=S)NC(=O)c2ccco2)sc2c1CCCC2`, the inhibition was -0.19%. Work on `COc1cccc(-c2sc3ccc(OC)cc3c2-c2ccc(OCCN3CCCCC3)cc2)c1` yielded an inhibition of 20.7%. With `CN=C(c1ccccc1)c1c(C)cccc1C` the inhibition was -0.14%. Molecule `O=C(CCCCCn1c(=O)[nH]c2ccccc2c1=O)NCCc1c[nH]c2ccccc12` has an inhibition of -0.03%. With `C=CCC[C@@H](Cc1ccc(F)cc1)C(=O)OC[C@H](Cc1c[nH]c2ccccc12)NC(=O)[C@@H](CC=C)CC(=O)N(CCO)Cc1ccccc1` the inhibition was 56.2% (active). Work on `CCCc1nc(N2CCN(C)CC2)c2sc(=S)n(-c3ccccc3)c2n1` yielded an inhibition of -0.01%. For `Cc1cc(/C=N/NC(=O)CC2(C)OCCO2)c(C)n1-c1ccc(Cl)c(Cl)c1`, the inhibition was 0.16%. With `Cc1oc2cc3oc(=O)ccc3cc2c1C` the inhibition was -0.03%. Molecule `CCCCCCCCCCCCCCCC(=O)OC/C=C(C)/C=C/C=C(C)/C=C/C1=C(C)CCCC1(C)C` has an inhibition of -0.1%. With `CN1CCN(S(=O)(=O)c2ccc(NC(=S)NC(=O)C3CC3)cc2)CC1` the inhibition was -0.06%. `Cc1ccc2c(c1)NC(=O)[C@@]1(C)[C@@H](c3ccccc3)[C@H]3COc4ccc(Cl)cc4[C@@H]3N1C2=O` gave an inhibition of -0.01%. With `Cc1cc(C)cc(NC(=O)C(OC(=O)c2ccc(O)cc2)c2ccccc2)c1` (stereo unspecified) the inhibition was -0.15%. With `Cc1cc(C(=O)Nc2ccc(C)c(S(=O)(=O)N3CCOCC3)c2)c2ccccc2n1` the inhibition was -0.31%. In the case of `O=C(Cc1ccc(Br)cc1)N1CCN(c2ccccn2)CC1`, the inhibition is reported as -0.14%. In the case of `CCOc1ccc(/C=C2\SC(=S)N(NC(=O)c3ccncc3)C2=O)cc1OC`, the inhibition is reported as -0.14%. Molecule `C[n+]1ccc(/C=C/c2c[nH]c3ccccc23)cc1` has an inhibition of 5.81%. `COc1ccccc1CSc1ncc(-c2ccc([N+](=O)[O-])cc2)[nH]1` gave an inhibition of -0.17%. Work on `Cc1ccc(/C=C(\C#N)C(=O)Nc2cccc3ncccc23)o1` yielded an inhibition of -0.29%. `COc1ccccc1NC(=O)C1CCCN1S(=O)(=O)c1ccc(Cl)cc1` (stereo unspecified) was tested, and the inhibition was -0.11%. `O=C(Cn1c(COc2ccccc2)nc2ccccc21)Nc1cc(Cl)c(Cl)cc1Cl` showed an inhibition of 0.02%. Molecule `COc1ccc(C(=O)NC2CCCc3c2cnn3-c2cccc(C)c2C)c(OC)n1` (stereo unspecified) has an inhibition of -0.16%. `COc1ccc(/C=C(\C#N)c2c[nH]c3ccccc23)cc1` gave an inhibition of 0.1%. `CC12CCC(C(=O)N(c3cccc(Cl)c3)C1=O)C2(C)C` (stereo unspecified) was tested, and the inhibition was -0.13%. `Cc1ccc(N=C2NC(=O)/C(=C/C=C/c3ccco3)S2)cc1C` was tested, and the inhibition was 0.12%. `Cc1ccc(Cn2nnc3c(=O)[nH]c(C4CCN(S(=O)(=O)/C=C/c5ccccc5)CC4)nc32)cc1` showed an inhibition of -0.18%. With `CCCCCC(=O)Nc1ccc(C(=O)N/N=C/c2ccc([N+](=O)[O-])cc2)cc1` the inhibition was -0.14%. `CC1CCc2c(sc(NC(=O)c3ccc(Cn4cc(Br)cn4)o3)c2C(N)=O)C1` (stereo unspecified) was tested, and the inhibition was -0.1%. `O=S(=O)(c1ccccc1)N1CCc2ccccc21` gave an inhibition of 0.11%. Molecule `CC[n+]1cc(C)ccc1/C=C/c1ccc(N(C)C)cc1` has an inhibition of 10.7%. Molecule `COc1ccc(C(=O)C2CCCN(Cc3cccn3-c3ccccn3)C2)c(C)c1` (stereo unspecified) has an inhibition of -0.17%. `Cc1csc(NC(=O)c2ccc(-c3ccc(Cl)cc3Cl)o2)n1` gave an inhibition of 0.14%. `Cc1ccc(Cn2c(C)nc3c(c2=O)c2nc4ccccc4nc2n3Cc2ccco2)cc1` was tested, and the inhibition was 0.02%. `CCOc1ccc(C2/C(=C(/O)c3ccc4c(c3)CC(C)O4)C(=O)C(=O)N2CCCn2ccnc2)cc1` (stereo unspecified) gave an inhibition of 0.05%. With `CSCCC(NS(=O)(=O)c1ccc(C)cc1)C(=O)N1CCCC1` (stereo unspecified) the inhibition was -0.25%. `O=C1NC(=O)C2C1C(c1ccc([N+](=O)[O-])cc1)=NN2Cc1ccccc1` (stereo unspecified) showed an inhibition of 0.35%. Molecule `C/C(N)=C(/C#N)C(=O)COC(=O)c1cc(-c2cccc(Br)c2)nc2ccccc12` has an inhibition of -0.13%. `O=C(NCc1ccccc1)C(=O)NCC1OCCN1S(=O)(=O)c1ccc(Br)cc1` (stereo unspecified) gave an inhibition of -0.13%. Work on `CN(C)S(=O)(=O)c1cc(C(=O)Nc2ccn(C)n2)c(Cl)cc1Cl` yielded an inhibition of -0.29%. With `CC(C)C(=O)N1CCC2(CC1)Oc1ccc(F)cc1C(=O)C21CC(c2ccccc2)=NO1` (stereo unspecified) the inhibition was 45.9% (active).
